Gal4-VP16 FLuc = counter-screen for ROR gamma inhibitors: Gal4-VP16 reporter | Drosophila S2 Gal4-VP16 UAS-luciferase, luminescence, 20 h | Potency, µM (series often up to 53.6 µM), usual class: inhibitors | actives 3.5% (n = 310,000) | AID 2546;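 also: Gal4-VP16 expression switched on by copper sulfate through the metallothionein promoter; nearly all actives have a fitted effect of over 50% in size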
ClpP mod = qHTS Assay for Activators of ClpP; actives 1.9% (n = 340,000); ATP-dependent Clp protease proteolytic subunit (Bacillus subtilis (strain 168)), P80244; purified B. subtilis ClpP, FRET peptide cleavage, 20 min; Potency, µM (series often up to 57.5 µM); active = well fitted falling curve with a large enough effect; inconclusive = small, poorly fitted or top-dose-only effect; inactive = no such curve, though single readings can be large or run the other way; also: the source files actives as falling curves though it sought activators and does not explain the sign; nearly all actives have a fitted effect of over 65% in size
Target sequence (P80244 whole entry, looked up): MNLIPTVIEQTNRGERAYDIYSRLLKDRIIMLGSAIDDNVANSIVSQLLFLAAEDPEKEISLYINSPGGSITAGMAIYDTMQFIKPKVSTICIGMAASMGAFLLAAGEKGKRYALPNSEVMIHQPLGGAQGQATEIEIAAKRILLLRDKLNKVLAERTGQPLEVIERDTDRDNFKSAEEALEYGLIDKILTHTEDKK
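ClpP 10 microg/mL final, pH 8 Tris/KCl buffer with BSA, glycerol, Tween-20; compound pinned in; FRET-FV substrate; RT 20 min; Ex320/Em430; ΔFRET vs ADEP 5.8 microM, DMSO, no enzyme.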
Sfp PPTase inh = Sfp phosphopantetheinyl transferase inhibition; Q9F4F7; Biochemical Sfp PPTase activity, qHTS; Potency, µM, hits mostly inhibitors; actives 3.5% (n = 310,000);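 also: the enzyme is Sfp with the accession as filed and its product quenches rhodamine fluorescence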
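Fluorescence-quenching assay: 15 nM Sfp-PPTase preincubated 15 min at room temperature with compound, then 5 uM rhodamine-CoA and 12.5 uM BHQ-2-labelled YbbR peptide added. Fluorescence (ex 525/em 598 nm) read at start and after 30 min; difference gives rate.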
Epigenetic derep = epigenetic control regulation, reporter derepression. actives 0.2% (n = 280,000). Potency, µM (doses to about 53.9 µM), hits mostly activators. murine LDR cells, GFP reporter derepression, 30 h. AID 1865; also: nearly all actives have a fitted effect of over 60% in size
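Readout is the number of GFP-expressing murine LDR cells, counted by cytometry following washing. Cells were treated with compound for 30 h at 37 C; the stably integrated CMV-GFP locus is normally silent.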
PINK1 expr mod = changes PINK1 expression | PINK1 immunofluorescence, high-content cytometry, 24 h | actives 0.2% (n = 410,000) | Potency, µM (highest dose often 76.6 µM), most hits filed as activators | AID 624263; active = well fitted activation curve with a large enough effect; inconclusive = small, poorly fitted or top-dose-only effect; cell line not stated here; also: nearly all actives have a fitted effect of over 65% in size
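PINK1 protein, normally rapidly degraded, was detected by immunofluorescence after 24 hour compound treatment of a stable cell line. Titration data (5 concentrations) came from laser-scanning cytometry, with CCCP-treated wells as controls.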
RORgamma inh = inhibitors of mouse ROR gamma transcriptional activity; actives 5.4% (n = 310,000); Drosophila S2 Gal4-RORgamma UAS-luciferase reporter, 20 h; P51450; Potency, µM (titrated, usually from 53.6 µM), usual class: inhibitors; also: nearly all actives have a fitted effect of over 60% in size
Target sequence (P51450 whole entry, looked up, the tested form may be a part): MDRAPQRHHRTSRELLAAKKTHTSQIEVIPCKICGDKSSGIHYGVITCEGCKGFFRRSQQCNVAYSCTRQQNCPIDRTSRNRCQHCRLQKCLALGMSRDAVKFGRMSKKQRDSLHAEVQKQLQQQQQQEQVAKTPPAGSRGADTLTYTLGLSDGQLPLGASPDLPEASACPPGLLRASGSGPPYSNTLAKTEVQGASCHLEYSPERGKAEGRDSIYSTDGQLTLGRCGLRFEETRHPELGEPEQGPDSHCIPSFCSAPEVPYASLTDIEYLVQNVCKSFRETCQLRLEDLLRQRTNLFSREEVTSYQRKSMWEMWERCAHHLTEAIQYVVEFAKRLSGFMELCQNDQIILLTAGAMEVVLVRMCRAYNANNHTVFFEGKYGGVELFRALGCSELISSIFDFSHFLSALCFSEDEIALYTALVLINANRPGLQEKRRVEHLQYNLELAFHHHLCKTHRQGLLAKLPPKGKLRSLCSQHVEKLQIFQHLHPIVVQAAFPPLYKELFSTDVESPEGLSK
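Luminescence from a UAS-regulated Photinus luciferase reporter in stably transfected Drosophila Schneider cells is measured; decreased signal marks ROR gamma inhibition. Fusion expression is induced by 700 uM copper sulfate for 20 hr.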
Numbers stand for hits; i = inactive; ? = inconclusive; nt = no result shown; [ ] = dose if it differs, or a comment. An excerpt weighted towards active compounds, which were near 8.1% of everything screened. Unless noted, calls follow the shape of the dose curve; as a rule, active = well fitted curve in the direction sought with a large enough effect; inconclusive = small, poorly fitted or top-dose-only effect, or another doubt; inactive = no such curve, though single readings can be large; an effect the other way counts as inactive or inconclusive.

SMILES	Gal4-VP16 FLuc	ClpP mod	Sfp PPTase inh	Epigenetic derep	PINK1 expr mod	RORgamma inh
CC(C)CCNC(=S)Nc1ccccc1F	11µM	i	i	i	i	7.9µM
COc1ccc(Cl)cc1NC(=S)N(Cc1ccc(C(=O)O)cc1)Cc1ccc(OC)c(OC)c1	i	nt	39.8µM	i	i	i
CC(C)c1nc(NCC2CCCO2)c(C#N)c2c1COC(C)(C)C2 (stereo not drawn)	i	28.2µM	i	i	i	i
Cc1c(C(=O)N(C)C)sc2c1c(=O)n(-c1ccc(Cl)c(Cl)c1)c(=O)n2CC(=O)Nc1cccc(C(F)(F)F)c1	nt	i	nt	i	i	nt
COc1cccc(NC(=S)N(Cc2ccccn2)Cc2ccccc2Cl)c1	?	i	i	i	i	6.31µM
CN1C(=O)C(O)(CC(=O)c2ccccc2O)c2cc(Br)ccc21 (stereo not drawn)	i	i	i	i	i	i
CN(CCCn1c(=S)[nH]c2ncccc2c1=O)Cc1ccccc1	i	i	i	i	i	i
Cc1ccc(NC(=O)Nc2cccs2)c(Cl)c1	i	i	i	i	i	i
CCOC(=O)/C=C1\Nc2ccccc2OC1=O	i	i	50µM	?	i	i
CCN(Cc1ccccc1)C(=O)Cn1c(=O)n(-c2ccc(Cl)c(Cl)c2)c(=O)c2c(C)c(C(=O)N(C)C)sc21	nt	i	nt	i	i	nt
O=C(CSc1nc(-c2ccc(F)cc2)[nH]c1-c1ccccc1)Nc1ccccc1	nt	?	nt	i	i	nt
Cc1ccc(NC(=S)NC2CC3CCCC(C2)N3Cc2ccco2)cc1 (stereo not drawn)	i	i	i	i	i	i
Cc1ccc2c(c1)N/C(=C(\C=C(/Cl)[N+](=O)[O-])[N+](=O)[O-])N2	i	nt	35µM	i	nt	?
Cc1cc(-c2c(C)[nH]n(-c3ccccc3)c2=O)n[nH]1	1µM	nt	i	?	i	0.4µM
COc1ccc(C(=S)N2CCCC2)cc1OC	i	i	i	i	i	i
CC(C)(C)c1ccc(C(=O)NC(=S)NNC(=O)c2cccs2)cc1	7.1µM	i	i	i	i	4µM
CC(=O)c1ccc(N2CCN(CC(=O)N(CC(C)C)c3c(N)n(CC(C)C)c(=O)[nH]c3=O)CC2)cc1	i	i	i	i	i	i
COC(=O)c1nc(NC(=O)C(C)C)n[nH]1	i	i	22.4µM	i	i	i
c1ccc(NC2=Nc3cccc4cccc2c34)cc1	?	nt	i	i	i	?
Cc1c(C(=O)NCc2cccc(Cl)c2)sc2nc[nH]c(=O)c12	nt	22µM	nt	i	i	nt
CN(C)c1c(Cl)cc(/C=C/c2ccnc3ccccc23)cc1Br	nt	i	nt	nt	nt	nt
CCNc1nc(CSc2ccccc2)nc2sc(C)c(C)c12	5µM	i	?	i	?	5.6µM
COc1ccccc1Nc1nn2c(=O)c3ccc(C(=O)NCCC4=CCCCC4)cc3nc2s1	nt	i	nt	i	i	nt
O=c1c2c(-c3ccccc3)csc2nc2n1CCC2	i	i	31.6µM	i	i	i
COc1ccc(NC(=S)NC(=O)/C=C/c2ccccc2)cc1	7.1µM	nt	i	nt	i	7.1µM
SMILES	Gal4-VP16 FLuc	ClpP mod	Sfp PPTase inh	Epigenetic derep	PINK1 expr mod	RORgamma inh
CCOC(=O)c1ccccc1NC(=O)CSc1cn(CC(=O)N2CCOCC2)c2ccccc12	nt	i	nt	i	i	nt
COc1ccc2c(c1)CCC1C2=NN(/C(C)=C\C(C)=O)C1c1ccc(F)cc1 (stereo not drawn)	i[10 µM]	i	45µM	i[10.1 µM]	i	?
Cc1ccc(S(=O)(=O)Nc2ccc(Cl)cc2O)cc1	nt	i	nt	nt	nt	nt
Cc1cccn2c(=O)cc(COc3cccc(NC(=O)c4ccccc4F)c3)nc12	nt	i	nt	?	i	nt
Cc1cccc(NC(=O)c2nc[nH]c2C(=O)NCCCCCNC(=O)OC(C)(C)C)c1	nt	i	nt	nt	i	nt
CSc1nsc(/C=C/Nc2ccc(F)cc2)c1C#N	i	i	?	10µM	i	i
O=C(O)c1ccc(N/N=C/C(Br)=C/c2ccccc2)cc1	10µM	i	?	i	i	8.9µM
CC(=O)Nc1cccc(NC(=S)Nc2ccc(F)cc2F)c1	i	nt	39.8µM	i	i	i
CN(Cc1cn(C)nc1-c1ccc(Oc2ccccc2)cc1)Cc1cnc2ccccn12	?	i	i	i	i	10µM
CCS(=O)(=O)N1CCN(c2ncnc3sc(C)c(C)c23)CC1	i	nt	i	i	i	i
CCc1ccc(OCC(=O)N(Cc2ccc(C)cc2)Cc2ccco2)cc1	nt	i	nt	i	i	nt
Nc1ccc(S(=O)(=O)Nc2cccc3cccnc23)cc1	11.2µM	nt	i	nt	nt	3.98µM
CCCCc1ccc(NC(=O)COC(=O)c2ccccc2OCC(=O)Nc2ccc(Br)cc2)cc1	nt	i	nt	nt	i	nt
CCOc1cc(/C=N/NC(N)=S)cc(Br)c1OCc1ccccc1C	2.5µM	i	i	i	i	0.79µM
CC(C)(C)NC(=S)NNC(=O)[C@H]1C[C@@H]1c1ccccc1	i	nt	i	i	i	0.56µM
Cc1cc(C)c2c(c1)/C(=C/C(=O)c1ccc(Br)s1)C(=O)N2	i	i	i	i	i	i
Cc1cc(N)n2ncc(-c3ccc(F)cc3)c2n1	i	i	i	i	i	i
O=C(NN=Cc1cccc(O)c1O)c1ccccc1	nt	i	nt	nt	i	nt
C/C(=N\NC(=O)c1nn(C)c(C)c1Br)c1ccc(NC(=O)C2CCCC2)cc1	?	i	i	nt	i	5.6µM
O=C(N/N=C/c1ccco1)c1cc(-c2ccncc2)nc2ccccc12	nt	i	i	nt	i	nt
COc1ccc(-c2cc(-c3ccccc3O)[nH]n2)cc1OC	?	i	i	i	i	7.1µM
N#Cc1nc(-c2ccc(COc3ccc(Cl)cc3)o2)oc1N1CCCCC1	nt	28µM	nt	i	i	nt
O=C(O)C(C(=O)/C=C/c1ccco1)=C1SCCS1	i	i	28µM	i	i	i
COc1ccc(-c2c(=O)n(OCc3ccccn3)c3ccccc3[n+]2[O-])cc1OC	i	i	i	i	i	i
Cc1ncsc1C(=O)N1N=C2/C(=C/c3ccc(N4CCOCC4)cc3)CCCC2C1c1ccc(N2CCOCC2)cc1 (stereo not drawn)	i	i	i	i	i	i
COc1ccccc1OCc1nnc(SCC(=O)Nc2ccc(C)cc2)n1C	i	i	i	i	i	i
Cc1ccc(S(=O)(=O)CCC(=O)c2ccc(F)cc2)cc1	2.8µM	i	i	nt	i	4µM
Cc1cc(NCc2ccccn2)n2nc(C)c(-c3ccc(Cl)cc3)c2n1	0.71µM	i	i	?	i	0.063µM
